For seven molecules, relative growth results are on record in the supplement of paper PMC12067926.

Common to all, as to assay: relative growth (AUC of 72 h growth curve relative to DMSO control, dAUC) (ratio); higher = more growth (less inhibition), active = hit call of the paper
Common to all, as to conditions: 20 µM

Test [1] has as its system Aeromonas 1 (Aeromonas sp. AE235). In a few lines: (§1)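 For relative growth (dAUC), the spline-integrated area under the growth curve was divided by the mean of the DMSO controls. Results were averaged over three biological replicates. Each replicate used a 1:100 dilution, into 96-well plates holding each chemical at 20 µM (1% DMSO), of isolates from Icelandic stream sediments and Silwood Park soil or whole sediment communities that had been grown to carrying capacity in Luria–Bertani medium. Plates were shaken briefly before each hourly A600 reading over 72 h.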

In test [2] the test system is Aeromonas 2 (Aeromonas sobria). In outline: as §1
Test [3] concerns Aeromonas 3 (Aeromonas popoffii). In outline:
as §1

Test [4] deals with Argrobacterium 1 (Agrobacterium sp.). In a few lines: as §1
Test [5] deals with Arthrobacter 1 (Arthrobacter humicola). In outline: as §1
Test [6] has as its system Arthrobacter 2 (Arthrobacter humicola). In outline:
as §1

In test [7] the test system is Arthrobacter 3 (Arthrobacter sp.). In a few lines:
as §1

The subject of a further test is Community 4. In a few lines: as §1
The test system of a further test is Community 6. In a few lines:
as §1

A further test relates to Community 7. In a few lines:
as §1

The test system of a further test is Community 8. In outline: as §1
The test system of a further test is Community 9. In a few lines:
as §1

Test [8] has as its system Flavobacterium 1 (Flavobacterium glaciei). In outline: as §1
Test [9] relates to Flavobacterium 2 (Flavobacterium succinicans). In a few lines:
as §1

The subject of test [10] is Hymenobacter 1 (Hymenobacter glaciei). In outline:
as §1

In test [11] the test system is Microbacterium 1 (Microbacterium arborescens). In outline: as §1
Test [12] has as its system Neobacillus 1 (Neobacillus soli). In outline: as §1
The test system of test [13] is Oryzobacter 1 (Oryzobacter terrae). In outline:
as §1

Test [14] has as its system Paenibacillus 1 (Paenibacillus castaneae). In outline:
as §1

Regarding `N#Cc1c[nH]cc1-c1cccc2c1OC(F)(F)O2`, the relative growth was 0.982 (inactive) in [1]; 0.92 (inactive) in test [2]; 0.986 (inactive) in test [3]; 0.99 (inactive) in test [4]; 0.868 (inactive) in test [5]; 0.824 (inactive) in test [6]. The relative growth was 0.882 (inactive) in test [7]; 0.977 (inactive) with Community 4; 0.93 (inactive) in the test with Community 6; 1.12 (inactive) in the test on Community 7; 1.02 (inactive) in the test with Community 8; 0.914 (inactive) in the test with Community 9. For the same molecule, the relative growth in test [8] was 0.83 (inactive); in test [9] it was 0.856 (inactive); in test [10] it was 0.958 (inactive); in test [11] it was 1.01 (inactive); in test [12] it was 0.915 (inactive); in [13], 1.14 (inactive). In test [14], the relative growth was 0.904 (inactive).
Consider `CC(Oc1ccc(Oc2ncc(C(F)(F)F)cc2Cl)cc1)C(=O)O` (stereo not drawn), for which the relative growth is 0.952 (inactive) in [1]; 0.974 (inactive) in [2]; 0.959 (inactive) in test [3]; 0.969 (inactive) in [4]; 1.08 (inactive) in [5]; 1.03 (inactive) in test [6]. Also, the relative growth was 1.08 (inactive) in test [7]; 1.02 (inactive) in the test on Community 4; 0.947 (inactive) in the test with Community 6; 0.985 (inactive) with Community 7; 1.04 (inactive) with Community 8; 1.01 (inactive) with Community 9. Moreover, the relative growth in test [8] was 0.929 (inactive); in [9], 0.972 (inactive); in test [10], 1.05 (inactive); in [11], 0.984 (inactive); in test [12] it was 0.973 (inactive); in test [13] it was 1.13 (inactive). For the same molecule, in test [14], the relative growth is 0.966 (inactive).
For the molecule `CC[C@H](C)[C@H]1O[C@]2(C=C[C@@H]1C)C[C@@H]1C[C@@H](C/C=C(\C)[C@@H](O[C@H]3C[C@H](OC)[C@@H](O[C@H]4C[C@H](OC)[C@@H](O)[C@H](C)O4)[C@H](C)O3)[C@@H](C)/C=C/C=C3\CO[C@@H]4[C@H](O)C(C)=C[C@@H](C(=O)O1)[C@]34O)O2.CO[C@H]1C[C@H](O[C@H]2[C@H](C)O[C@@H](O[C@@H]3/C(C)=C/C[C@@H]4C[C@@H](C[C@]5(C=C[C@H](C)[C@@H](C(C)C)O5)O4)OC(=O)[C@@H]4C=C(C)[C@@H](O)[C@H]5OC/C(=C\C=C\[C@@H]3C)[C@]54O)C[C@@H]2OC)O[C@@H](C)[C@@H]1O`, the relative growth is 0.949 (inactive) in test [1]; 0.927 (inactive) in test [2]; 1.06 (inactive) in test [3]; 1.11 (inactive) in test [4]; 0.181 (active) in test [5]; 0.00817 (active) in test [6]. In addition, the relative growth in test [7] is 0.16 (active); in the test with Community 4, 0.808 (inactive); in the test on Community 6 it was 0.662 (active); in the test on Community 7, 1.17 (inactive); in the test on Community 8, 0.963 (inactive); in the test on Community 9 it was 0.624 (active). Moreover, the relative growth is 0.139 (active) in test [8]; 0.975 (inactive) in test [9]; 0.9 (inactive) in [10]; 0.963 (inactive) in [11]; 0.893 (inactive) in test [12]; 0.286 (active) in [13]. Besides, the relative growth in test [14] was 0.317 (active).
For `CNC(=O)c1cc(Cl)cc(C)c1NC(=O)c1cc(Br)nn1-c1ncccc1Cl`, the relative growth was 1.01 (inactive) in test [1]; 1.05 (inactive) in [2]; 1.03 (inactive) in test [3]; 0.963 (inactive) in test [4]; 1.08 (inactive) in test [5]; 0.758 (inactive) in [6]. Further, the relative growth in [7] is 1.02 (inactive); in the test on Community 4, 1.09 (inactive); in the test with Community 6, 1.07 (inactive); in the test on Community 7, 1.02 (inactive); in the test with Community 8, 1.04 (inactive); in the test with Community 9 it was 1.09 (inactive). For the same molecule, the relative growth was 1 (inactive) in test [8]; 1.03 (inactive) in test [9]; 1.13 (inactive) in test [10]; 0.975 (inactive) in test [11]; 1.04 (inactive) in test [12]; 0.99 (inactive) in test [13]. Besides, the relative growth in test [14] was 1.09 (inactive).
As for `O=C(Nc1ccccc1-c1ccc(Cl)cc1)c1cccnc1Cl`, the relative growth is 1.02 (inactive) in test [1]; 0.995 (inactive) in [2]; 1.04 (inactive) in test [3]; 0.962 (inactive) in [4]; 0.891 (inactive) in test [5]; 1.01 (inactive) in test [6]. In addition, the relative growth is 0.869 (inactive) in test [7]; 1.01 (inactive) in the test on Community 4; 1.01 (inactive) in the test on Community 6; 1 (inactive) in the test on Community 7; 1.03 (inactive) in the test with Community 8; 0.999 (inactive) in the test on Community 9. Moreover, the relative growth in test [8] is 1.04 (inactive); in test [9], 1 (inactive); in test [10] it was 1.11 (inactive); in test [11], 1.01 (inactive); in [12], 1.06 (inactive); in [13], 0.99 (inactive). In addition, in test [14], the relative growth is 1.02 (inactive).
Regarding `CC(C)CC(C)c1sccc1NC(=O)c1cn(C)nc1C(F)(F)F` (stereo not drawn), the relative growth was 0.935 (inactive) in test [1]; 0.946 (inactive) in [2]; 0.994 (inactive) in test [3]; 0.855 (inactive) in test [4]; 0.87 (inactive) in test [5]; 0.885 (inactive) in [6]. Further, the relative growth in test [7] was 0.936 (inactive); with Community 4, 0.78 (inactive); in the test with Community 6, 0.806 (inactive); in the test on Community 7, 1.06 (inactive); with Community 8 it was 1.01 (inactive); in the test with Community 9 it was 0.916 (inactive). Moreover, the relative growth in [8] was 1.02 (inactive); in [9], 0.921 (inactive); in test [10], 0.945 (inactive); in [11], 0.937 (inactive); in test [12] it was 0.924 (inactive); in test [13], 1.2. Moreover, the relative growth in test [14] is 0.906 (inactive).
As to `CNC(=O)Oc1cccc(/N=C/N(C)C)c1`, the relative growth was 1 (inactive) in [1]; 0.973 (inactive) in [2]; 0.975 (inactive) in [3]; 0.977 (inactive) in [4]; 0.93 (inactive) in test [5]; 0.951 (inactive) in [6]. In addition, the relative growth is 1.1 (inactive) in [7]; 0.984 (inactive) in the test with Community 4; 0.995 (inactive) in the test with Community 6; 1.15 (inactive) in the test with Community 7; 1.03 (inactive) with Community 8; 1.07 (inactive) with Community 9. In addition, the relative growth in [8] is 0.984 (inactive); in test [9] it was 0.99 (inactive); in [10] it was 0.815 (inactive); in test [11] it was 1.02 (inactive); in test [12], 0.97 (inactive); in [13], 1.05 (inactive). For the same molecule, in [14], the relative growth was 0.96 (inactive).
